Data reported in the supplement of paper PMC10849652.
Targets with a hit are over-represented here; the source holds about 7,900 in all. About 0.6% of all pairs of compound and target were hits. Unmarked numbers belong to inactive results.

What was measured:
Assay in all cases: log2 fold change, soluble protein after heating vs DMSO (PISA); higher = thermal stabilisation; K562 cells, 10 uM, 30 min; active = over 0.2 and 3.5 SD of the protein, either way, in both replicates (recomputed)
[1] = compound: COC1=CC=C(C=C1)CN2C=CC3=C2C=C(C=C3)C(=O)NO
Outline: (§1)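 K562 cells at 2×10^6 cells/mL were treated with 10 μM compound for 30 min. Aliquots were heated for 3 min across 48°C-58°C, pooled, and extracted in PBS with 0.5% NP-40 at 4°C; soluble protein was the supernatant after 21,000xg for 90 min. Soluble protein was quantified by TMTpro 16plex LC-MS/MS with channel sums equalised, and reported as log2 fold change in thermal stability against DMSO controls, with values from duplicates.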

filanesib = compound: CON(C)C(=O)N1N=C(c2cc(F)ccc2F)S[C@@]1(CCCN)c1ccccc1 [filanesib]
Outline: as §1

zotarolimus = compound: CO[C@H]1C[C@@H]2CC[C@@H](C)[C@@](O)(O2)C(=O)C(=O)N2CCCC[C@H]2C(=O)O[C@H]([C@H](C)C[C@@H]2CC[C@H](n3cnnn3)[C@H](OC)C2)CC(=O)[C@H](C)/C=C(\C)[C@@H](O)[C@@H](OC)C(=O)[C@H](C)C[C@H](C)/C=C/C=C/C=C/1C [zotarolimus]
Outline: as §1

idasanutlin = compound: COc1cc(C(=O)O)ccc1NC(=O)[C@@H]1N[C@@H](CC(C)(C)C)[C@](C#N)(c2ccc(Cl)cc2F)[C@H]1c1cccc(Cl)c1F [idasanutlin]
Outline: as §1

alisertib = compound: COc1cc(Nc2ncc3c(n2)-c2ccc(Cl)cc2C(c2c(F)cccc2OC)=NC3)ccc1C(=O)O [alisertib]
Outline: as §1

[2] = compound: COc1cc2nc(-c3cc(F)ccc3O)nc(N[C@@H]3CNC[C@H]3C(C)(C)O)c2cc1OC
Outline: as §1

gefitinib = compound: COc1cc2ncnc(Nc3ccc(F)c(Cl)c3)c2cc1OCCCN1CCOCC1 [gefitinib]
Outline: as §1

[3] = compound: COc1cccc2cc(-c3nc([C@H]4CC[C@H](C(=O)O)CC4)n4ncnc(N)c34)[nH]c12
Outline: as §1

lapatinib = compound: CS(=O)(=O)CCNCc1ccc(-c2ccc3ncnc(Nc4ccc(OCc5cccc(F)c5)c(Cl)c4)c3c2)o1 [lapatinib]
Outline: as §1

[4] = compound: CS(=O)(=O)c1ccc(-c2cnc(N)c(C(=O)Nc3ccccc3)n2)cc1
Outline: as §1

crizotinib = compound: C[C@@H](Oc1cc(-c2cnn(C3CCNCC3)c2)cnc1N)c1c(Cl)ccc(F)c1Cl [crizotinib]
Outline: as §1

[5] = compound: C[C@@H]1COCCN1C2=NC(=NC(=C2)C3(CC3)S(=O)(=O)C)C4=C5C=CNC5=CC=C4
Outline: as §1

[6] = compound: C[C@H](C1=CC=C(C=C1)C(=O)NC2=C3C=CNC3=NC=C2)N
Outline: as §1

duvelisib = compound: C[C@H](Nc1ncnc2nc[nH]c12)c1cc2cccc(Cl)c2c(=O)n1-c1ccccc1 [duvelisib]
Outline: as §1

tozasertib = compound: Cc1cc(Nc2cc(N3CCN(C)CC3)nc(Sc3ccc(NC(=O)C4CC4)cc3)n2)n[nH]1 [tozasertib]
Outline: as §1

[7] = compound: Cc1cc(SCc2sc(-c3ccc(C(F)(F)F)cc3)nc2C)ccc1OCC(=O)O
Outline: as §1

doramapimod = compound: Cc1ccc(-n2nc(C(C)(C)C)cc2NC(=O)Nc2ccc(OCCN3CCOCC3)c3ccccc23)cc1 [doramapimod]
Outline: as §1

ispinesib = compound: Cc1ccc(C(=O)N(CCCN)[C@@H](c2nc3cc(Cl)ccc3c(=O)n2Cc2ccccc2)C(C)C)cc1 [ispinesib]
Outline: as §1

pictilisib = compound: CS(=O)(=O)N1CCN(Cc2cc3nc(-c4cccc5[nH]ncc45)nc(N4CCOCC4)c3s2)CC1 [pictilisib]
Outline: as §1

gandotinib = compound: Cc1cc(Nc2cc(CN3CCOCC3)c3nc(C)c(Cc4ccc(Cl)cc4F)n3n2)n[nH]1 [gandotinib]
Outline: as §1

## UFM1 (UniProt P61960)
Chain of UniProt P61960 (P61960 whole entry, looked up): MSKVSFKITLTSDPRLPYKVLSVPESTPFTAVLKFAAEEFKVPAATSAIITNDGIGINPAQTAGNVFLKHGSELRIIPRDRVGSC
[1]
  log2 fold change: 0.048
filanesib
  log2 fold change: -0.08
zotarolimus
  log2 fold change: -0.139
idasanutlin
  log2 fold change: 0.28
alisertib
  log2 fold change: -0.001
[2]
  log2 fold change: 0.01
gefitinib
  log2 fold change: 0.069
[3]
  log2 fold change: 0.055
lapatinib
  log2 fold change: -0.002
[4]
  log2 fold change: 0.021
crizotinib
  log2 fold change: 0.004
[5]
  log2 fold change: 0.178
[6]
  log2 fold change: -0.062
duvelisib
  log2 fold change: 0.146
tozasertib
  log2 fold change: -0.056
[7]
  log2 fold change: -0.043
doramapimod
  log2 fold change: -0.037
ispinesib
  log2 fold change: 0.158

## TMEM179B (UniProt Q7Z7N9)
Chain of UniProt Q7Z7N9 (Q7Z7N9 whole entry, looked up): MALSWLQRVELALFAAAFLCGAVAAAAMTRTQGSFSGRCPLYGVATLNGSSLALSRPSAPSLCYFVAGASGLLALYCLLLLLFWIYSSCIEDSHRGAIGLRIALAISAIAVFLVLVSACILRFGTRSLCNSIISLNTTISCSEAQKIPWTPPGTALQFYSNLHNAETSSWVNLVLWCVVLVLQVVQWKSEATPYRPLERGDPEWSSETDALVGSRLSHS
[1]
  log2 fold change: -0.019
filanesib
  log2 fold change: -0.162
zotarolimus
  log2 fold change: -0.205
idasanutlin
  log2 fold change: 0.088
alisertib
  log2 fold change: -0.007
[2]
  log2 fold change: -0.03
gefitinib
  log2 fold change: 0.039
[3]
  log2 fold change: 0.175
lapatinib
  log2 fold change: 0.032
pictilisib
  log2 fold change: 0.036
[4]
  log2 fold change: -0.005
crizotinib
  log2 fold change: -0.167
[5]
  log2 fold change: 0.101
[6]
  log2 fold change: -0.165
gandotinib
  log2 fold change: -0.138
tozasertib
  log2 fold change: 0.032
doramapimod
  log2 fold change: 0.071
ispinesib
  log2 fold change: -0.099

## TMEM184C (UniProt Q9NVA4)
Chain of UniProt Q9NVA4 (Q9NVA4 whole entry, looked up): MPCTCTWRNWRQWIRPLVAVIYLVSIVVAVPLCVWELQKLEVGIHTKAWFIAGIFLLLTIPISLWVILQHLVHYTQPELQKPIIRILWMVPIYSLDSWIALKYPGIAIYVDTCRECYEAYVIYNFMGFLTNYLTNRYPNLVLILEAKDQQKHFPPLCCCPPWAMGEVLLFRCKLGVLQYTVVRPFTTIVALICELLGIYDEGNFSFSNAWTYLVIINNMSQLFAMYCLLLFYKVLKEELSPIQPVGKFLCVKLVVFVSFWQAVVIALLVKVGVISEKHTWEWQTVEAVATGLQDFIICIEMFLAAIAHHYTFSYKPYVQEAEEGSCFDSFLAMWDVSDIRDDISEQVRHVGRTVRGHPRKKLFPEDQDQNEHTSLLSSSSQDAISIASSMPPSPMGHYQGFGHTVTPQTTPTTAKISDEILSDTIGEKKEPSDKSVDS
[1]
  log2 fold change: -0.006
filanesib
  log2 fold change: 0.162
zotarolimus
  log2 fold change: -0.11
idasanutlin
  log2 fold change: -0.112
alisertib
  log2 fold change: 0.059
gefitinib
  log2 fold change: -0.043
[3]
  log2 fold change: 0.077
pictilisib
  log2 fold change: 0.162
[4]
  log2 fold change: 0.117
crizotinib
  log2 fold change: -0.267
[5]
  log2 fold change: 0.019
[6]
  log2 fold change: -0.049
duvelisib
  log2 fold change: -0.046
gandotinib
  log2 fold change: -0.038
tozasertib
  log2 fold change: 0.046
[7]
  log2 fold change: 0.036
doramapimod
  log2 fold change: 0.019
ispinesib
  log2 fold change: -0.365 (active)

## UTP4 (UniProt Q969X6)
Chain of UniProt Q969X6 (Q969X6 whole entry, looked up): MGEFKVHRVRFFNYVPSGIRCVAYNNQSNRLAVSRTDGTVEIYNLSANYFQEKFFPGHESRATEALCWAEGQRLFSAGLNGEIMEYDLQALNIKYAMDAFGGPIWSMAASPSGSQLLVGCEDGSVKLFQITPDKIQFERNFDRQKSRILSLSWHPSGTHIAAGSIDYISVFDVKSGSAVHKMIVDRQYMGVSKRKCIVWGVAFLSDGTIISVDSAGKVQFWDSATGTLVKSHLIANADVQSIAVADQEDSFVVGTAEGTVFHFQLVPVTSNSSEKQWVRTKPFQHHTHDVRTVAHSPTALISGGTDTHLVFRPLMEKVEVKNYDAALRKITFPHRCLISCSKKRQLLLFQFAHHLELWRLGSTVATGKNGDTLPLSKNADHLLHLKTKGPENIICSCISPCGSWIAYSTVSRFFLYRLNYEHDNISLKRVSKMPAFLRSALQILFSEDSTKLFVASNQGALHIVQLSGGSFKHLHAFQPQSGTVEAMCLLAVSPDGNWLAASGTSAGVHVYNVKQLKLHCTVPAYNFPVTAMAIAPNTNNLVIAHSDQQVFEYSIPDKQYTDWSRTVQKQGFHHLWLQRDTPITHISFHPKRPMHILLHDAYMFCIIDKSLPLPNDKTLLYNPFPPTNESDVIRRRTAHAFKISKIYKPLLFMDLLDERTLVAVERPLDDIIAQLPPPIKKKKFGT
[1]
  log2 fold change: -0.05
filanesib
  log2 fold change: -0.043
zotarolimus
  log2 fold change: -0.017
idasanutlin
  log2 fold change: -0.034
alisertib
  log2 fold change: -0.095
[2]
  log2 fold change: 0.132
gefitinib
  log2 fold change: 0
[3]
  log2 fold change: 0.029
lapatinib
  log2 fold change: -0.006
pictilisib
  log2 fold change: 0.035
[4]
  log2 fold change: -0.013
crizotinib
  log2 fold change: 0.019
[5]
  log2 fold change: 0.055
[6]
  log2 fold change: 0.004
duvelisib
  log2 fold change: 0.022
gandotinib
  log2 fold change: 0.004
tozasertib
  log2 fold change: 0.006
[7]
  log2 fold change: -0.056
doramapimod
  log2 fold change: 0.012
ispinesib
  log2 fold change: 0.066

## TTI2 (UniProt Q6NXR4)
Chain of UniProt Q6NXR4 (Q6NXR4 whole entry, looked up): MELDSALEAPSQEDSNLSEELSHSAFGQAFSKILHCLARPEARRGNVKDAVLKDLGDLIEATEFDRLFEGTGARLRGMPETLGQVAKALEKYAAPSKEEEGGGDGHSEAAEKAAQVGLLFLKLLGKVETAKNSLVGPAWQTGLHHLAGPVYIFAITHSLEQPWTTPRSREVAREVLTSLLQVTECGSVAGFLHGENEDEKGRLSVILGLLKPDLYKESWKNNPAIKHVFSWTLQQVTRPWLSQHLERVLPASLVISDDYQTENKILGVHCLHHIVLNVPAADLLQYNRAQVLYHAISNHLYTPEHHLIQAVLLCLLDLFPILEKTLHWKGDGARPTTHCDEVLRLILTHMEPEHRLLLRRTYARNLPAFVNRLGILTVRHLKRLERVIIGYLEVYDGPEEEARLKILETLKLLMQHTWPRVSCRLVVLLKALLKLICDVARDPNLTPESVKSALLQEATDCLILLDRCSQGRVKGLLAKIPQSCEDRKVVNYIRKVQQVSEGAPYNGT
[1]
  log2 fold change: 0.012
filanesib
  log2 fold change: 0.06
zotarolimus
  log2 fold change: -0.008
idasanutlin
  log2 fold change: -0.04
alisertib
  log2 fold change: 0.028
[2]
  log2 fold change: -0.034
gefitinib
  log2 fold change: -0.081
[3]
  log2 fold change: -0.025
lapatinib
  log2 fold change: 0.033
[4]
  log2 fold change: -0.066
crizotinib
  log2 fold change: -0.155
[5]
  log2 fold change: 0.028
[6]
  log2 fold change: 0.121
duvelisib
  log2 fold change: -0.067
tozasertib
  log2 fold change: 0.004
[7]
  log2 fold change: 0.142
doramapimod
  log2 fold change: 0.013
ispinesib
  log2 fold change: -0.204

## UCHL5 isoform 3 (UniProt Q9Y5K5)
Chain of UniProt Q9Y5K5 (Q9Y5K5 whole entry, looked up): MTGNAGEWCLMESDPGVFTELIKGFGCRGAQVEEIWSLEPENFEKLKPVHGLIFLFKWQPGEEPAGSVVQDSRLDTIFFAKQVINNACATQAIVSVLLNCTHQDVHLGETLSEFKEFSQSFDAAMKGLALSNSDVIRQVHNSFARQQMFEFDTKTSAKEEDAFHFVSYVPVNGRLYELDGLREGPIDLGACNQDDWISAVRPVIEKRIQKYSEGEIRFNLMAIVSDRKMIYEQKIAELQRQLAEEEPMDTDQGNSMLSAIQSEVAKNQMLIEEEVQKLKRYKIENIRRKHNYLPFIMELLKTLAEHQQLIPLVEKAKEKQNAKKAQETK
[1]
  log2 fold change: 0.229
filanesib
  log2 fold change: -0.13
zotarolimus
  log2 fold change: 0.227
idasanutlin
  log2 fold change: 0.057
alisertib
  log2 fold change: 0.072
[2]
  log2 fold change: 0.036
gefitinib
  log2 fold change: -0.04
[3]
  log2 fold change: 0.16
lapatinib
  log2 fold change: -0.07
[4]
  log2 fold change: 0.039
crizotinib
  log2 fold change: -0.458
[5]
  log2 fold change: 0.058
[6]
  log2 fold change: -0.05
tozasertib
  log2 fold change: 0.219
doramapimod
  log2 fold change: -0.067
ispinesib
  log2 fold change: 0.02

## UBE2E3 (UniProt Q969T4)
Chain of UniProt Q969T4 (Q969T4 whole entry, looked up): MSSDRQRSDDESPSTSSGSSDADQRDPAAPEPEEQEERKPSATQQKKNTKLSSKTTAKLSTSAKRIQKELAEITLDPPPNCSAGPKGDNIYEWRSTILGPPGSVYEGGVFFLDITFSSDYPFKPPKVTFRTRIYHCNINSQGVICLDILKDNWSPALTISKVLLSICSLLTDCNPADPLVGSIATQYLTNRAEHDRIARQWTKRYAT
[1]
  log2 fold change: -0.077
filanesib
  log2 fold change: -0.046
zotarolimus
  log2 fold change: -0.013
idasanutlin
  log2 fold change: -0.075
alisertib
  log2 fold change: -0.045
[2]
  log2 fold change: 0.108
gefitinib
  log2 fold change: -0.076
[3]
  log2 fold change: 0.022
lapatinib
  log2 fold change: -0.021
pictilisib
  log2 fold change: 0.089
[4]
  log2 fold change: 0.008
crizotinib
  log2 fold change: 0
[5]
  log2 fold change: 0.219
[6]
  log2 fold change: 0.008
duvelisib
  log2 fold change: 0.025
gandotinib
  log2 fold change: -0.052
tozasertib
  log2 fold change: 0.061
[7]
  log2 fold change: 0.034
doramapimod
  log2 fold change: 0.03
ispinesib
  log2 fold change: -0.005

## UBE2J1 (UniProt Q9Y385)
Chain of UniProt Q9Y385 (Q9Y385 whole entry, looked up): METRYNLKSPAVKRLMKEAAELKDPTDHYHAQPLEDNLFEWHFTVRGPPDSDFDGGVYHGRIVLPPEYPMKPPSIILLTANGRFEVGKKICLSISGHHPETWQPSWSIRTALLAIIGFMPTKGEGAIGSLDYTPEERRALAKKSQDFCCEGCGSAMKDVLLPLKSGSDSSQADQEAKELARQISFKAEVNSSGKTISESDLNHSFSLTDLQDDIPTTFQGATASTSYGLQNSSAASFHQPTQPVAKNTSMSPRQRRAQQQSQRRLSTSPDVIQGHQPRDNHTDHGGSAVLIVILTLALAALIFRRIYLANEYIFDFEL
[1]
  log2 fold change: -0.209
filanesib
  log2 fold change: 0.119
zotarolimus
  log2 fold change: 0.046
idasanutlin
  log2 fold change: -0.12
alisertib
  log2 fold change: -0.259
[2]
  log2 fold change: 0.232
gefitinib
  log2 fold change: -0.035
[3]
  log2 fold change: 0.241
lapatinib
  log2 fold change: -0.064
pictilisib
  log2 fold change: -0.081
[4]
  log2 fold change: 0.06
crizotinib
  log2 fold change: -0.172
[5]
  log2 fold change: 0.026
[6]
  log2 fold change: -0.043
duvelisib
  log2 fold change: 0.179
gandotinib
  log2 fold change: -0.151
tozasertib
  log2 fold change: 0.026
[7]
  log2 fold change: -0.01
doramapimod
  log2 fold change: -0.26
ispinesib
  log2 fold change: -0.016

## UBE3B (UniProt Q7Z3V4)
Chain of UniProt Q7Z3V4 (Q7Z3V4 whole entry, looked up): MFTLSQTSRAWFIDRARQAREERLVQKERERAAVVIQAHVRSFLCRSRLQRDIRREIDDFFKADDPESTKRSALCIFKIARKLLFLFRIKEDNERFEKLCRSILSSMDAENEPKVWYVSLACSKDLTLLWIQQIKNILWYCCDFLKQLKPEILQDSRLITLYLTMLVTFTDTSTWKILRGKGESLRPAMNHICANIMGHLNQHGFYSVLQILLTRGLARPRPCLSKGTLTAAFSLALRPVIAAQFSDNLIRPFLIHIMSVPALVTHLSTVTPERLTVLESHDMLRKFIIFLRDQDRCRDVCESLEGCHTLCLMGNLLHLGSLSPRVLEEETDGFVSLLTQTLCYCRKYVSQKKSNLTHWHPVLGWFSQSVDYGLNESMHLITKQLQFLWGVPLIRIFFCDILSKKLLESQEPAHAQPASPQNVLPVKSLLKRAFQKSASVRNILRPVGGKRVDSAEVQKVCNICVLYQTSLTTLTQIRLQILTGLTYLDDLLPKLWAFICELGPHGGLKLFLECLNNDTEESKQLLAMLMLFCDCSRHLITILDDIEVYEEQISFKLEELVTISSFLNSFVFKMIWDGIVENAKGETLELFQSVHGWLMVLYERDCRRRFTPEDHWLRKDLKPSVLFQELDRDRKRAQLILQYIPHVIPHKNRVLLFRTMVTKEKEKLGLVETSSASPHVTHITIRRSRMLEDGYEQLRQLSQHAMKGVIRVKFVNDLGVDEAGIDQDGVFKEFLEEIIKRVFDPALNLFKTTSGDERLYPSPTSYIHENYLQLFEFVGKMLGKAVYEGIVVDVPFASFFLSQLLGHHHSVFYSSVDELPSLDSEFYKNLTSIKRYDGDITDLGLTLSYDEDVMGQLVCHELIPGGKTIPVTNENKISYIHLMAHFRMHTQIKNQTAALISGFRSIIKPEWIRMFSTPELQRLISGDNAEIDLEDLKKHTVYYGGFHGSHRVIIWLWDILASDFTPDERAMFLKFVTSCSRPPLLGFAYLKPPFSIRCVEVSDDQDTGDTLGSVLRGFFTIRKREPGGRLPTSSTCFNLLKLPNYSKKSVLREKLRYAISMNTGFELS
[1]
  log2 fold change: 0.03
filanesib
  log2 fold change: 0.058
zotarolimus
  log2 fold change: 0.086
idasanutlin
  log2 fold change: 0.065
[2]
  log2 fold change: 0.247
gefitinib
  log2 fold change: -0.037
lapatinib
  log2 fold change: 0.212
[4]
  log2 fold change: 0.106
crizotinib
  log2 fold change: -0.133
[5]
  log2 fold change: 0.254
[6]
  log2 fold change: -0.108
duvelisib
  log2 fold change: 0.141
tozasertib
  log2 fold change: -0.109
[7]
  log2 fold change: 0.021
doramapimod
  log2 fold change: -0.055
ispinesib
  log2 fold change: 0.178
